From PubChem BioAssay (Tox21) come the findings set out here.

Test [1] is described as follows: qHTS assay to identify small molecule antagonists of the thyroid receptor (TR) signaling pathway - cell viability counter screen (AID 743064). Also: nearly all actives have a fitted effect of over 50% in size. Also: potency is read from the fitted curve at half-maximal effect. The procedure, abridged:
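Same-well viability check: GH3.TRE-Luc cells stimulated with 1 nM T3 alongside test compound for 23.5 h, followed by CellTiter-Fluor fluorescence.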

Test [2] can be described thus: qHTS assay to identify small molecule antagonists of the thyroid receptor (TR) signaling pathway (AID 743065). Also: nearly all actives have a fitted effect of over 55% in size. Also: potency is read from the fitted curve at half-maximal effect. In outline:
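GH3.TRE-Luc rat pituitary cells (two TREs driving luciferase) were dosed with compound, then stimulated with 1 nM T3 (final) for 23.5 h at 37 C. ONE-Glo luminescence was the read-out, with CellTiter-Fluor fluorescence as the cytotoxicity counter-screen.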
A general note: Quantitative high-throughput screening tests each substance at several concentrations.

In test [3] the test system is thyroid hormone receptor (rat, GH3 cells). As to the kind of experiment: qHTS assay to identify small molecule agonists of the thyroid receptor (TR) signaling pathway (AID 743066; calls by dose curve).
A short description of test [4]: qHTS assay to identify small molecule antagonists of the estrogen receptor alpha (ER-alpha) signaling pathway - cell viability counter screen (AID 743074; calls by dose curve;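 also: HEK293 cells carrying ER-alpha-UAS-bla reporter stimulated with 17beta-estradiol; nearly all actives have a fitted effect of over 45% in size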; also: potency is read from the fitted curve at half-maximal effect).
Test [5] can be described thus: qHTS assay to identify small molecule antagonists of the estrogen receptor alpha (ER-alpha) signaling pathway using the BG1 cell line - cell viability counter screen (AID 743081).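 Also: compound given together with 17beta-estradiol as the ER stimulus; nearly all actives have a fitted effect of over 45% in size.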 Also: potency is read from the fitted curve at half-maximal effect.
A further test deals with Aromatase (Homo sapiens) (UniProt P11511). As to the kind of experiment: qHTS assay to identify aromatase inhibitors (AID 743083). Also: nearly all actives have a fitted effect of over 55% in size. Also: potency is read from the fitted curve at half-maximal effect.
Chain of Aromatase (Homo sapiens) (P11511 whole entry, looked up): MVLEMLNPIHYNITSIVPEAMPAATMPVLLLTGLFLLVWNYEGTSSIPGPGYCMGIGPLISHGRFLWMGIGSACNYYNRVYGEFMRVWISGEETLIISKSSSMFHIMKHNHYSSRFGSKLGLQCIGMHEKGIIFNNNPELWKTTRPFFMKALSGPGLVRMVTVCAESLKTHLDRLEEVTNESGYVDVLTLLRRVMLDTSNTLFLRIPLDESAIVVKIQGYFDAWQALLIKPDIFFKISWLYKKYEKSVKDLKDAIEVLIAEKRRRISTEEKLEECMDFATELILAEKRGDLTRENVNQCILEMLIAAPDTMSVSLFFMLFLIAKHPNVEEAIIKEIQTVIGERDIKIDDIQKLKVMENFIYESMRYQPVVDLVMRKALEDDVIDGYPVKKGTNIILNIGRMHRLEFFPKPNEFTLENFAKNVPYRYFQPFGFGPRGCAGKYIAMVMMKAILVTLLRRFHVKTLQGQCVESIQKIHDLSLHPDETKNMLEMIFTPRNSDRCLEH
Test [6] in a line: qHTS assay to identify aromatase inhibitors - cell viability counter screen (AID 743084).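 Also: cells stimulated with testosterone during compound exposure; nearly all actives have a fitted effect of over 55% in size.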 Also: potency is read from the fitted curve at half-maximal effect.
The nature of test [7]: qHTS assay to identify small molecule that activate the aryl hydrocarbon receptor (AhR) signaling pathway - cell viability counter screen (AID 743086). Also: nearly all actives have a fitted effect of over 45% in size. Also: potency is read from the fitted curve at half-maximal effect.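 As to viability change, negative = cytotoxic: HepG2 liver cells carrying the AhR DRE luciferase reporter.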 The procedure, abridged:
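HepG2-AhR-luc (HG2L7.5c1) cells, 4000/well, treated 24 h at 37 C with compound; viability measured as CellTiter-Fluor fluorescence after 30 min in the same wells as the luciferase read.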

Test [8] is described as follows: qHTS assay to identify small molecule antagonists of the peroxisome proliferator-activated receptor gamma (PPARg) signaling pathway - cell viability counter screen (AID 743194). Also: nearly all actives have a fitted effect of over 55% in size. Also: potency is read from the fitted curve at half-maximal effect. The conditions noted are these: Potency: co-treated with 50 nM rosiglitazone unless noted. The procedure, abridged: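 Cytotoxicity counter screen in PPARg-bla HEK293H cells, same wells as reporter assay. Compounds plus 50 nM rosiglitazone (final) for 17 h at 37 C, then viability read by CellTiter-Glo luminescence.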

A short description of test [9]: qHTS assay for small molecule agonists of the antioxidant response element (ARE) signaling pathway - cell viability counter screen (AID 743203; calls by dose curve; also: nearly all actives have a fitted effect of over 55% in size; also: potency is read from the fitted curve at half-maximal effect). In outline: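 Parallel cytotoxicity read-out for the ARE-bla screen: HepG2 reporter cells, 16 hrs with compounds, then CellTiter-Glo luminescence.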
Test [10] can be described thus: qHTS assay for small molecule activators of the heat shock response signaling pathway - cell viability counter screen (AID 743209). Also: nearly all actives have a fitted effect of over 50% in size. Also: potency is read from the fitted curve at half-maximal effect. In outline: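 To flag cytotoxic compounds, HSE-bla HeLa cells plated at 1500 cells/well were dosed for 5 h at 37 C, followed by the reporter FRET read and then CellTiter-Glo, with luminescence recorded 30 min after reagent addition.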

Test [11] is described as follows: qHTS assay for small molecule activators of the heat shock response signaling pathway (AID 743210; active = well fitted activation curve with a large enough effect in the signal ratio in the repeat runs, with a control signal flat, not every such curve was filed as active; inconclusive = weak or mixed curves; the % refers to the signal ratio;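 also: HeLa cells with beta-lactamase reporter driven by heat shock elements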). The procedure, abridged:
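Beta-lactamase reporter read-out: FRET substrate fluorescence after 2.5 h at RT, following 5 h compound treatment at 37 C of HeLa cells carrying HSE-driven bla reporter; quantitative HTS format.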

Test [12] can be described thus: qHTS assay for small molecule agonists of the antioxidant response element (ARE) signaling pathway (AID 743202; active = well fitted activation curve with a large enough effect in the signal ratio in the repeat runs, not every such curve was filed as active; inconclusive = weak or mixed curves, or effect the other way; inactive = no such curve, though single readings can be large or run the other way; the % refers to the signal ratio). In outline:
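HepG2 ARE-bla reporter line, 2,000 cells/well; 5 h preincubation 37 C/5% CO2; compound (DMSO) 16 h 37 C; B/G FRET substrate 2 h RT; fluorescence intensity.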

Test [13] concerns the target Aryl hydrocarbon receptor (Homo sapiens) (UniProt P35869). The test can be described thus: qHTS assay to identify small molecule that activate the aryl hydrocarbon receptor (AhR) signaling pathway (AID 743085).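 Also: HG2L7.5c1 human HepG2 liver cells with stably integrated DRE-driven firefly reporter; nearly all actives have a fitted effect of over 15% in size.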 The procedure, abridged:
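Reporter assay in engineered HepG2 line HG2L7.5c1, whose plasmid carries twenty dioxin responsive elements upstream of firefly luciferase. Treatment lasted 24 h at 37C; ONE-Glo luminescence gauged induction.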

In test [14] the target is Estrogen receptor (Homo sapiens) (UniProt P03372). As to the kind of experiment: qHTS assay to identify small molecule antagonists of the estrogen receptor alpha (ER-alpha) signaling pathway (AID 743069; active = well fitted curve in the direction sought with a large enough effect in the signal ratio in the repeat runs, not every such curve was filed as active; inconclusive = weak or mixed curves, or effect the other way; inactive = no such curve, though single readings can be large or run the other way; the % refers to the signal ratio; also: potency is read from the fitted curve at half-maximal effect). In outline:
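Beta-lactamase FRET fluorescence is read after 2 hr at room temperature with LiveBLAzer B/G substrate. Before that, ER-alpha-bla HEK293 cells sit 4 hr after plating, then receive compound plus 17beta-estradiol and incubate 18 hr at 37C.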

Test [15] shares this target. As to the kind of experiment: qHTS assay to identify small molecule agonists of the estrogen receptor alpha (ER-alpha) signaling pathway (AID 743075; calls by dose curve;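 also: HEK293 GripTite cells with ER-alpha and UAS-driven beta-lactamase reporter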; also: potency is read from the fitted curve at half-maximal effect).
The target is the same in test [16]. As to the kind of experiment: qHTS assay to identify small molecule agonists of the estrogen receptor alpha (ER-alpha) signaling pathway using the BG1 cell line (AID 743079). Also: nearly all actives have a fitted effect of over 20% in size. The conditions noted are these: BG1Luc4E2 cells, ERE-luciferase agonist, 22 h; activation: at 70.3 µM (top of the series).
In test [17] the target is Peroxisome proliferator-activated receptor gamma (Homo sapiens) (UniProt P37231). As to the kind of experiment: qHTS assay to identify small molecule agonists of the peroxisome proliferator-activated receptor gamma (PPARg) signaling pathway (AID 743094; active = well fitted activation curve with a large enough effect in the signal ratio in the repeat runs, not every such curve was filed as active; inconclusive = weak or mixed curves, or effect the other way; inactive = no such curve, though single readings can be large or run the other way; the % refers to the signal ratio). The procedure, abridged:
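Fluorescence-based beta-lactamase readout in HEK293H PPARg UAS-bla cells after 17 h compound exposure (37C) and 1 h B/G FRET substrate incubation at room temperature.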

Several values for one entry are separate records, joined by “and”; a condition that tells them apart may be missing. Identical values can stand only once. A number with no mark means an inactive call. Activity calls are given as the source filed them. Unless noted, calls follow the shape of the dose curve; as a rule, active = well fitted curve in the direction sought with a large enough effect in the repeat runs; inconclusive = weak or mixed curves; inactive = no such curve, though single readings can be large; an effect the other way counts as inactive or inconclusive.
% is scaled to controls: 0 for no effect and ±100 for the full control effect.

Chain of Estrogen receptor (Homo sapiens) (P03372 whole entry, looked up): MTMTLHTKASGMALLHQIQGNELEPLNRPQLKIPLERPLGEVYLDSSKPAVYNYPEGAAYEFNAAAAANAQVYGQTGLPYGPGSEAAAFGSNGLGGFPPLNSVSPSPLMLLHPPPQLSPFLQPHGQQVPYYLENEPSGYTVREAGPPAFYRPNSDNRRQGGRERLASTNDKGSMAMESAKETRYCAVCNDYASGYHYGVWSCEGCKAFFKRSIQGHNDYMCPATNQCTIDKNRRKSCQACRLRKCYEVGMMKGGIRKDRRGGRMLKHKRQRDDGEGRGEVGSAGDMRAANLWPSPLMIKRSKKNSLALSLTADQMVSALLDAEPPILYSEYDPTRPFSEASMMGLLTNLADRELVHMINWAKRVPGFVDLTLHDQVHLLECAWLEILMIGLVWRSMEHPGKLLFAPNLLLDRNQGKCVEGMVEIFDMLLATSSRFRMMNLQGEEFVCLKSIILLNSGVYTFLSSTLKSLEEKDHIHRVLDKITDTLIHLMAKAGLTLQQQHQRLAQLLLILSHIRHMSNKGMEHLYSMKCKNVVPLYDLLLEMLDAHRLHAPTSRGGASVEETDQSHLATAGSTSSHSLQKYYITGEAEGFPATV
Chain of Aryl hydrocarbon receptor (Homo sapiens) (P35869 whole entry, looked up): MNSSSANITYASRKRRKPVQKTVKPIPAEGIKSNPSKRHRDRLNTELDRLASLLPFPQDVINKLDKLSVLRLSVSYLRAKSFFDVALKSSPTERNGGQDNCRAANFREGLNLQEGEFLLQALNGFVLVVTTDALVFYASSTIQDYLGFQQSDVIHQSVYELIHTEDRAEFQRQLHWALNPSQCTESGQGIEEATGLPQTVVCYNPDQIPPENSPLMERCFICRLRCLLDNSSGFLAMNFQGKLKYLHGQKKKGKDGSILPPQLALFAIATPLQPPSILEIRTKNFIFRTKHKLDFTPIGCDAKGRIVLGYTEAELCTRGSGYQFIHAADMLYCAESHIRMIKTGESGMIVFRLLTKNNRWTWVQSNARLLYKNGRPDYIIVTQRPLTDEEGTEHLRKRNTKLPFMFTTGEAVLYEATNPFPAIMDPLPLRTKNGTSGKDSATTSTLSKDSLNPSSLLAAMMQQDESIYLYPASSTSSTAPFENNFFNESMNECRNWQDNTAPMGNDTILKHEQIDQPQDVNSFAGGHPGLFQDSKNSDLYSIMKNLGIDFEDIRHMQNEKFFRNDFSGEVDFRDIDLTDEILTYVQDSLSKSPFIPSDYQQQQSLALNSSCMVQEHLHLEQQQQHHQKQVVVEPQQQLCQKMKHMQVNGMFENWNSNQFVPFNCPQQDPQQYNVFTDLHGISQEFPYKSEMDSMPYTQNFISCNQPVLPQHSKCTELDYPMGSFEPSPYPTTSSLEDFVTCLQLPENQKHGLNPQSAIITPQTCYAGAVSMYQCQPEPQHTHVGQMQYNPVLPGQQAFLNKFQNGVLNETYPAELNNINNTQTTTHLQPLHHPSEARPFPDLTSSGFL
Chain of Peroxisome proliferator-activated receptor gamma (Homo sapiens) (P37231 whole entry, looked up): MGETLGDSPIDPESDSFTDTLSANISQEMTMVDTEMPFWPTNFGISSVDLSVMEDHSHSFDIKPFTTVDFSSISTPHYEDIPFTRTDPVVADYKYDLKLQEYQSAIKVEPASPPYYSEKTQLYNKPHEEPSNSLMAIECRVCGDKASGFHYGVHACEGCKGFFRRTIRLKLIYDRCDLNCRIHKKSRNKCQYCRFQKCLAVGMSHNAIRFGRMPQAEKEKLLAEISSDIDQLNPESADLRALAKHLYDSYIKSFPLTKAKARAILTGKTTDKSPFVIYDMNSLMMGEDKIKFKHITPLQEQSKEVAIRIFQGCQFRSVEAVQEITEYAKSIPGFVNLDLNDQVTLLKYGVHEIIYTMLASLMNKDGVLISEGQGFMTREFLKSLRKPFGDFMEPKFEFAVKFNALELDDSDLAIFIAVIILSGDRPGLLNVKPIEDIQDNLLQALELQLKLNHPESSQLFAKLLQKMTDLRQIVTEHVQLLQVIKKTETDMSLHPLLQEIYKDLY

Consider `CCCC[N+]1(C)CCCC1` (tested in a mixture with another compound), for which the Potency result (in test [1]; in test [2]; in [3]; in test [4]; in [5]; with Aromatase (Homo sapiens)) was “inactive” each time. Besides, the Potency result in test [6], in test [7], in test [8], in test [9], in [10] and in [11] was “inactive” each time.

As to `Clc1c(Cl)c(Cl)c(Cl)c(Cl)c1Cl`, the activity change, negative = cytotoxic in test [1] is -0.947% [at 8.44 µM]. The activity, negative = inhibition in test [2] is 0.884% [at 8.44 µM]. The values for the activation in [3], in test [12] and in test [11] were -1.24% [at 8.08 µM], -2.23% [at 8.36 µM] and -2.21% [at 5.95 µM], respectively. Moreover, the activity, negative = cytotoxicity in test [4] is 18.2% [at 6.72 µM]. Moreover, the activity change, negative = cytotoxicity is 5.59% [at 8.47 µM] in [5]; -5.6% [at 5.95 µM, co-treated with 50 nM rosiglitazone] in test [8]; -0.0057% [at 5.95 µM] in [10]. The viability change, negative = cytotoxic in test [7] is 3.05% [at 8.47 µM]; in test [9] it was 3.6% [at 8.36 µM].

For the compound `O=C1C2(Cl)C3(Cl)C4(Cl)C(Cl)(Cl)C5(Cl)C3(Cl)C1(Cl)C5(Cl)C24Cl` (stereo not given), the Potency in test [1] was 9.53 µM (active) and 13.1 µM (active); in test [2], 9.53 µM (active) and 11.7 µM (active); in test [4] it was 54 µM (active); in the test with Aromatase (Homo sapiens) it was 26.9 µM (active) and 52.2 µM (active); in [6], 26.9 µM (active) and 52.2 µM (active); in [9], 67.5 µM (active) and 58.5 µM (active). The Potency in test [10] is 48.2 µM (active). Moreover, the Potency result in test [3], in [5] and in [13] was “inactive” in each case.

Regarding `O=S1(=O)OCC2C(CO1)C1(Cl)C(Cl)=C(Cl)C2(Cl)C1(Cl)Cl` (stereo not given), the Potency in test [1] was 54.5 µM (active); in [2], 48.6 µM (active); with Aromatase (Homo sapiens), 54.5 µM (active); in test [6], 61.1 µM (active). For the same compound, the Potency result in [14], in [15], in test [16], in test [5], in test [13] and in test [7] was “inactive” each time. Besides, the Potency result in test [8] and in [9] was “inactive” each time.

In the case of `O=C(Nc1ccc(F)cc1F)c1cccnc1Oc1cccc(C(F)(F)F)c1`, the Potency entry (in test [1]; in [2]; in test [3]; in [4]; in test [5]; with Aromatase (Homo sapiens)) was “inactive” in each case. The Potency entry in [6], in test [7], in test [17], in test [8], in test [9] and in [10] was “inactive” throughout.

Turning to `O=C(NC(=O)c1c(F)cccc1F)Nc1ccc(Oc2ccc(C(F)(F)F)cc2Cl)cc1F`, the Potency in [1] was 43.3 µM (active); in [2], 38.6 µM (active). Moreover, the Potency result in test [3], in test [4], in test [5], in test [6], in test [13] and in [7] was “inactive” throughout. Besides, the Potency entry in test [8], in test [9] and in test [10] was “inactive” in each case.

On to `BrCCCBr`, for which the Potency entry (in test [1]; in [2]; in test [3]; in test [4]; in test [5]; in the test with Aromatase (Homo sapiens)) was “inactive” throughout. For the same compound, the Potency result in [6], in test [13], in [7], in [8], in test [12] and in test [9] was “inactive” each time. The Potency result in [10] and in [11] was “inactive” throughout.

As for `CC(=O)[O][Pb]([c]1ccccc1)([c]1ccccc1)[c]1ccccc1`, the Potency in test [1] is 0.686 µM (active); in [2], 0.077 µM (active); in [14] it was 54.9 µM [cytotoxic] (active); in test [4], 6.92 µM (active); in [15], 49 µM [inconclusive] (active); in test [5] it was 10.9 µM (active). For the same compound, the Potency was 0.193 µM (active) with Aromatase (Homo sapiens); 0.193 µM (active) in test [6]; 3.86 µM (active) in [7]; 0.11 µM (active) in test [8]; 172 nM (active) in [9]; 9.77 µM (active) in [10]. Moreover, the Potency result in [13] is “inactive”.
